Records with an inconclusive call do not appear. The source made the active and inactive calls.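 How the source made its calls, unless noted: active means inhibition over a set limit, the all-compound mean plus 3 SD, in both replicate runs; inconclusive means over that limit in just one replicate run; inactive means at or under that limit in both runs.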

The first assay is described as follows: viability of PTEN-null HCT116 cells – cell-based, HCT116 clonal line, CellTiter-Glo, pilot screen (AID 824;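 active means viability at or below 27.92% in each of two runs, the all-compound median minus 4 SD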;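 further: 0% = 20 µM Hyamine control and 100% = vehicle cell control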). Particulars: HCT116 PTEN-deleted viability, 60 h, at 10 µM, active compounds read low. Background: In ATP-based viability assays light output follows the ATP content of the culture.
As a reminder, the viability is a read-out of living cells in per cent, often relative to untreated cells. On to `CCCCCn1c(=O)[nH]c2cc(C(=O)NCCN3CCOCC3)ccc2c1=O`, for which the viability is 87.9% (inactive).

Turning to `Cc1ccc(-c2cc3nc4c(c(=O)n3[nH]2)CCCC4)cc1`, the viability was 90.4% (inactive).

Consider `CCCOC(=O)c1[nH]c2c(c1C)C(=O)CC(c1cc(OC)c(OC)c(OC)c1)C2` (configuration not stated), for which the viability was 61.2% (inactive).

Regarding `COc1cccc(-c2nc3n(n2)C(c2ccccc2Cl)C(C(N)=O)=C(C)N3)c1` (configuration not stated), the viability is 82.2% (inactive).

As to `Cc1c(NC(=O)c2ccc(Br)o2)c(=O)n(-c2ccccc2)n1C`, the viability is 103% (inactive).

For the molecule `COc1ccc(-c2nc(CS(=O)CC(=O)NCc3ccccn3)c(C)o2)cc1` (configuration not stated), the viability is 98.5% (inactive).

In the case of `CCOc1cc(C2NC(=O)NC(O)(C(F)(F)F)C2C(=O)c2ccccc2)ccc1OC` (configuration not stated), the viability was 97.8% (inactive).

Consider `CN(CCCNC(=O)c1cn(C)c2ccc(S(=O)(=O)N(C)C)cc2c1=O)c1ccccc1`, for which the viability was 85% (inactive).

The next assay is described as follows: RAM pathway blockade in budding yeast – dse1pr::URA3 reporter, 5-FOA selection, pilot screen (AID 869).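 Further: 0% = DMSO wells with no growth and 100% = 10 µM 1-NA-PP1 with full growth; RAM network block rescues cells from 5-FOA so hits raise OD615 growth.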 The conditions noted are these: S. cerevisiae dse1pr::URA3 5-FOA growth, OD615, 2 d; at 10 µM; active compounds read high; strain carries analog-sensitive mutant Cbk1 kinase.
What is called inhibition is the drop in the measured response relative to a control, in per cent. With `Cc1ccc(CNC(=O)C2CCCN(S(=O)(=O)c3cnc[nH]3)C2)cc1` (configuration not stated), the inhibition was 0.415% (inactive).

For the molecule `COc1cc2c(cc1OC)C(c1ccc(C)o1)CC(=O)N2` (configuration not stated), the inhibition is 1.21% (inactive).

As for `COc1ccc(S(=O)(=O)Nc2ccc(F)c(Cl)c2)cc1OC`, the inhibition was 0.595% (inactive).

Consider `O=C(OCCN(CCOC(=O)c1ccncc1)S(=O)(=O)c1cccs1)c1ccncc1`, for which the inhibition is 1.63% (inactive).

Turning to `N#CCCN(Cc1cccnc1)C(=O)Nc1ccc(Cl)c(Cl)c1`, the inhibition is 0.065% (inactive).

`NC(=O)CN1C(=O)C(O)(CC(=O)c2ccccc2O)c2ccccc21` (configuration not stated): the inhibition is 1.52% (inactive).

Turning to `CCCOc1ccc(C2C(C(=O)OC)=CN(CCOC)C=C2C(=O)OC)cc1`, the inhibition was 2.16% (inactive).

For `C(=N\c1c(-c2ccccc2)nc2n1CCS2)/c1ccccc1`, the inhibition is 0.675% (inactive).

`COC(=O)c1cn(NC(=O)C2CCCO2)c(=O)c2ccccc12` (configuration not stated): the inhibition was 1.48% (inactive).

As to `CCN1CCN(C(=O)C2CC(c3ccc(F)cc3)=NO2)CC1` (configuration not stated), the inhibition is 0.095% (inactive).

In the case of `CCOC(=O)C1CCN(Cc2ccc(OC)c(C)c2OC)CC1`, the inhibition is 1.16% (inactive).

Take `Cn1c(NC(=O)c2ccccc2NC(=O)C(C)(C)C)nc2ccccc21`: the inhibition is -0.01% (inactive).

Turning to `Cc1cccc(CN2CCC(CNC(=O)C3CCCN(S(=O)(=O)c4cnc[nH]4)C3)CC2)c1` (configuration not stated), the inhibition was 1.33% (inactive).

Consider `CC1CC(NC(=O)c2cnc3n(c2=O)CCS3)CC(C)(C)C1` (configuration not stated), for which the inhibition was 0.545% (inactive).

Turning to `CC1CCCN(S(=O)(=O)c2coc(C(N)=O)c2)C1` (configuration not stated), the inhibition was 1.33% (inactive).

For `O=C(NCc1ccc2c(c1)OCO2)C1CCCN(S(=O)(=O)c2cccc3cccnc23)C1` (configuration not stated), the inhibition is 0.32% (inactive).

For the molecule `CC(C)(O)C#Cc1ccc(C(=O)N2CCN(C(=O)c3ccco3)CC2)cc1`, the inhibition is 0.66% (inactive).

Turning to `COC(=O)C1=C(C)Nc2nnnn2C1c1ccc(Cl)cc1Cl` (configuration not stated), the inhibition is 0.54% (inactive).

Regarding `CC(NC(=O)C1CC1)C(c1cccs1)N1CCN(c2ccccc2)CC1` (configuration not stated), the inhibition is 2.08% (inactive).

Take `O=C(Nc1c(C(=O)NCc2ccco2)cnn1-c1ccccc1)c1ccc(F)cc1`: the inhibition was -0.12% (inactive).

As for `COc1ccc(-n2c(Cc3cccn3C)nnc2SCC(=O)Nc2cccc(Cl)c2)cc1`, the inhibition was 0.615% (inactive).

`CCOC(=O)N1CCN(C(=O)c2ccc3nc4ccsc4c(=O)n3c2)CC1`: the inhibition is 0.335% (inactive).

Turning to `CCC(C)C(=O)Nc1nc2c(s1)C(=O)CC(C)(C)C2` (configuration not stated), the inhibition was 2.1% (inactive).

For `COc1cc2c(cc1OC)CN(C(=O)CSc1nc3[nH]ncc3c(=O)n1-c1ccccc1)CC2`, the inhibition was 1.19% (inactive).

As for `CC(NC(=O)c1cc2c(=O)n(C)c3ccccc3c2n1C)c1ccc2c(c1)OCCO2` (configuration not stated), the inhibition was 0.645% (inactive).

For `O=C(C1CCCN1S(=O)(=O)c1cccc2cccnc12)N1CCn2c1nc1ccccc12` (configuration not stated), the inhibition is 0.235% (inactive).

For the molecule `CCn1c(SCC(=O)Nc2cc(C)ccc2C)nc2c(c1=O)SC(C)C2` (configuration not stated), the inhibition is 1.16% (inactive).

On to `CCOC(=O)c1sc2nc(NC(=O)COc3ccccc3)sc2c1C`, for which the inhibition was 2.67% (inactive).

With `Cc1ccc(-n2ncc3c(N4CCCC(C)C4)ncnc32)c(C)c1` (configuration not stated), the inhibition was 0.12% (inactive).

For the molecule `O=C(O)C1C2C=CC3(CN(C4CCCC4)C(=O)C13)O2` (configuration not stated), the inhibition is 2.34% (inactive).

For `CCCCSc1nc2c(cnn2-c2ccc(F)cc2)c(=O)[nH]1`, the inhibition was 1.85% (inactive).

`CCCCCn1c(=O)[nH]c2cc(C(=O)NCCN3CCOCC3)ccc2c1=O`: the inhibition is 1.83% (inactive).

In the case of `Cc1ccc(-c2cc3nc4c(c(=O)n3[nH]2)CCCC4)cc1`, the inhibition was 2.7% (inactive).

Regarding `CCCOC(=O)c1[nH]c2c(c1C)C(=O)CC(c1cc(OC)c(OC)c(OC)c1)C2` (configuration not stated), the inhibition is 2.23% (inactive).

As to `COc1cccc(-c2nc3n(n2)C(c2ccccc2Cl)C(C(N)=O)=C(C)N3)c1` (configuration not stated), the inhibition was 0.735% (inactive).

For the molecule `Cc1c(NC(=O)c2ccc(Br)o2)c(=O)n(-c2ccccc2)n1C`, the inhibition was 1.59% (inactive).

`COc1ccc(-c2nc(CS(=O)CC(=O)NCc3ccccn3)c(C)o2)cc1` (configuration not stated): the inhibition is 1.57% (inactive).

For the molecule `CCOc1cc(C2NC(=O)NC(O)(C(F)(F)F)C2C(=O)c2ccccc2)ccc1OC` (configuration not stated), the inhibition is 0.24% (inactive).

With `CN(CCCNC(=O)c1cn(C)c2ccc(S(=O)(=O)N(C)C)cc2c1=O)c1ccccc1`, the inhibition is 0.395% (inactive).

Values taken from PubChem BioAssay.
